Test results from PubChem BioAssay.
Values joined by “and” are separate entries in the source; they are usually repeats but may differ in a detail not shown here. Equal values may be shown once. Unmarked numbers belong to inactive results. Active and inactive are the calls of the source.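 Rule for the calls: active = thallium flux through the channel raised or lowered by more than 3 SD from vehicle-only wells, actives on both sides; inactive = the rest.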

Columns and labels:
F380Y = assay: modulators of BK channel variants, profiling panel, selectivity assay, cell-based, U2OS BacMam, thallium flux, beta subunits (AID 1259406); settings: at 30 µM;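 note: initial slope of Thallos dye fluorescence rise after thallium is added; log ratio against the mean of 0.3% DMSO vehicle wells on the same plate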
F380Y/beta1 = assay: as above; settings: at 30 µM

Row | Structure (SMILES) | log fold change Tl+ flux (F380Y) | log fold change Tl+ flux (F380Y/beta1)
1 | CCc1nn(CCCN2CCN(c3cccc(Cl)c3)CC2)c(=O)n1CCOc1ccccc1 | -0.403 (active) | -0.178 (active)
2 | COc1ccc2nc(S(=O)Cc3ncc(C)c(OC)c3C)[nH]c2c1 (stereo unspecified) | 0.0402 | 0.0641
3 | O=C(c1ccc(F)cc1)C1CCN(CCn2c(=S)[nH]c3ccccc3c2=O)CC1 | 0.0153 | 0.00744
4 | CN(C)CC[C@@H](c1ccc(Br)cc1)c1ccccn1 | 0.102 | 0.0384
5 | CCOc1cc(CC(=O)N[C@@H](CC(C)C)c2ccccc2N2CCCCC2)ccc1C(=O)O | 0.252 (active) | 0.45 (active)
6 | COc1ccccc1N1CCN(CC(O)COc2cccc3ccccc23)CC1 (stereo unspecified) | -0.03 | -0.0336
7 | Nc1nnc(-c2cccc(Cl)c2Cl)c(N)n1 | -0.00765 | -0.046
8 | Cc1cccc(C)c1OCC(C)N (stereo unspecified) | -0.014 | 0.0282
9 | CN1CCN(C2=Nc3cc(F)ccc3Cc3ccccc32)CC1 | 0.06 | 0.0457
10 | NC1CCN(c2nc3c(cc2F)c(=O)c(C(=O)O)cn3-c2ccc(F)cc2F)C1 (stereo unspecified) | -0.0112 | 0.0192
11 | COC(=O)C1=C(C)NC(C)=C(C(=O)OC(C)C)C1c1cccc2nonc12 (stereo unspecified) | 0.00609 | 0.106 (active)
12 | Nc1nc(N)nc(-c2cc(Cl)ccc2Cl)n1 | 0.00819 | 0.00785
13 | CCC(=O)O[C@]1(C(=O)SCF)[C@H](C)C[C@H]2[C@@H]3C[C@H](F)C4=CC(=O)C=C[C@]4(C)[C@@]3(F)[C@@H](O)C[C@@]21C | 0.0283 | -0.0132
14 | COc1cc(C(=O)NS(=O)(=O)c2ccccc2C)ccc1Cc1cn(C)c2ccc(NC(=O)OC3CCCC3)cc12 | 0.278 (active) | 0.461 (active)
15 | Cn1c(NCCN(CCO)CCCc2ccc([N+](=O)[O-])cc2)cc(=O)n(C)c1=O | -0.0604 | -0.0554
16 | CC(C)(O)c1ccccc1CC[C@@H](SCC1(CC(=O)O)CC1)c1cccc(/C=C/c2ccc3ccc(Cl)cc3n2)c1 | 0.278 (active) | 0.853 (active)
17 | CCCN[C@H]1CCc2nc(N)sc2C1 | 0.0634 and -0.0393 | 0.0248

Row | Structure (SMILES) | log fold change Tl+ flux (F380Y) | log fold change Tl+ flux (F380Y/beta1)
18 | CCOC(=O)c1ncn2c1CN(C)C(=O)c1cc(F)ccc1-2 | -0.0521 | -0.00468
19 | CCN1CC(CCN2CCOCC2)C(c2ccccc2)(c2ccccc2)C1=O (stereo unspecified) | 0.0128 | -0.0268
20 | Cc1cn([C@H]2C=C[C@@H](CO)O2)c(=O)[nH]c1=O | -0.00288 and 0.0465 | 0.0156 and 0.0441
21 | OCCOCCN1CCN(C2=Nc3ccccc3Sc3ccccc32)CC1 | 0.134 (active) | 0.105 (active)
22 | O=C1N(c2ccccc2)c2ccccc2C1(Cc1ccncc1)Cc1ccncc1 | 0.0425 | -0.0119
23 | CN1CCC(=C2c3ccccc3CC(=O)c3sccc32)CC1 | 0.0548 | 0.0457
24 | CCCOc1ccc(C(=O)OCCN(CC)CC)cc1N | 0.0362 | -0.0262
25 | Cc1[nH]cnc1CN1CCc2c(c3ccccc3n2C)C1=O | 0.0315 | 0.0327
26 | CCOC(=O)C1=C(C)NC(C)=C(C(=O)OC)C1c1cccc(Cl)c1Cl (stereo unspecified) | 0.00922 | -0.0618
27 | CCOC(=O)O[C@]1(C(=O)OCCl)CC[C@H]2[C@@H]3CCC4=CC(=O)C=C[C@]4(C)[C@H]3[C@@H](O)C[C@@]21C | -0.0169 | -0.0185
28 | Cc1c(O)cccc1C(=O)N[C@@H](CSc1ccccc1)[C@H](O)CN1C[C@H]2CCCC[C@H]2C[C@H]1C(=O)NC(C)(C)C | 0.0722 | 0.0513
29 | CN(C)CC[C@@H](c1ccc(Cl)cc1)c1ccccn1 | 0.112 (active) | 0.0236
30 | CCCc1nc(C)c2c(=O)[nH]c(-c3cc(S(=O)(=O)N4CCN(CC)CC4)ccc3OCC)nn12 | -0.00852 | 0.00246
31 | CC(c1cc2ccccc2s1)N(O)C(N)=O (stereo unspecified) | -0.00504 | 0.00537
32 | N#Cc1ccc(C(c2ccc(C#N)cc2)n2cncn2)cc1 | -0.0169 | 0.0204
33 | CC(C)(C)NC(=O)[C@H]1CC[C@H]2[C@@H]3CC[C@H]4NC(=O)C=C[C@]4(C)[C@H]3CC[C@]12C | 0.0287 | 0.0111
